Test [1] in a line: Human pregnane X receptor (PXR) small molecule agonists, qHTS cell viability counter screen (AID 1346977). Also: nearly all actives have a fitted effect of over 50% in size. The gist of the method:
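Tox21 qHTS format; PXR-Luc HepG2, 2,000/well, charcoal-stripped FBS 5%. Cpd exposure 24hr. Read: CellTiter-Fluor fluorescence, multiplexed with luciferase.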
On the technique in general: Quantitative high-throughput screening tests each substance at several concentrations.

The nature of test [2]: Caspase-3/7 induction in HepG2 cells by small molecules, qHTS assay (AID 1346978). Also: nearly all actives have a fitted effect of over 15% in size. The gist of the method: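 Wild-type HepG2 cells (2,000/well) were settled 5 h at 37 C, 5% CO2, then exposed to compounds in DMSO for 17 h. Caspase-3/7 activity was read by luminescence 30 min after adding Caspase-Glo 3/7 reagent at room temperature.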
Test [3] in a line: Caspase-3/7 induction in CHO-K1 cells by small molecules, qHTS cell viability counter screen (AID 1346979). Also: nearly all actives have a fitted effect of over 35% in size. An outline of the steps: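 CellTiter-Fluor viability check, qHTS format: wild-type CHO-K1, 16hr compound treatment, 1hr reagent incubation, fluorescence read.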
The nature of test [4]: Caspase-3/7 induction in CHO-K1 cells by small molecules, qHTS assay (AID 1346980). Also: nearly all actives have a fitted effect of over 15% in size. An outline of the steps: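 Wild-type cells were seeded at 1,500 per well and settled 5 hr at 37 C, 5% CO2, then exposed to DMSO-dissolved compounds for 17 hr. Caspase-Glo 3/7 reagent was added, and luminescence was read after 30min at room temperature.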
Test [5] can be described thus: Caspase-3/7 induction in HepG2 cells by small molecules, qHTS cell viability counter screen (AID 1346981). Also: series mostly up to about 92 µM; nearly all actives have a fitted effect of over 30% in size. The gist of the method:
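The parent HepG2 line is plated at 2,000 cells per well and rested 5 hr before compound pinning from DMSO stocks. Following a 16-hr treatment at 37 C, a fluorogenic live-cell substrate (CellTiter-Fluor) reports viability after 1 hr.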

Test [6] deals with Thyrotropin-releasing hormone receptor (Homo sapiens) (UniProt P34981). The test is described as follows: qHTS assay to identify small molecule agonists of the thyrotropin-releasing hormone receptor (TRHR) signaling pathway (AID 1346891; calls by dose curve; also: series mostly up to about 58 µM). The gist of the method: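 Screening of agonists relied on calcium signalling in HEK293 cells expressing human TRHR: dye loading 2 h at 37 °C preceded compound addition and a 3-min fluorescence time course.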
Chain of Thyrotropin-releasing hormone receptor (Homo sapiens) (P34981 whole entry, looked up): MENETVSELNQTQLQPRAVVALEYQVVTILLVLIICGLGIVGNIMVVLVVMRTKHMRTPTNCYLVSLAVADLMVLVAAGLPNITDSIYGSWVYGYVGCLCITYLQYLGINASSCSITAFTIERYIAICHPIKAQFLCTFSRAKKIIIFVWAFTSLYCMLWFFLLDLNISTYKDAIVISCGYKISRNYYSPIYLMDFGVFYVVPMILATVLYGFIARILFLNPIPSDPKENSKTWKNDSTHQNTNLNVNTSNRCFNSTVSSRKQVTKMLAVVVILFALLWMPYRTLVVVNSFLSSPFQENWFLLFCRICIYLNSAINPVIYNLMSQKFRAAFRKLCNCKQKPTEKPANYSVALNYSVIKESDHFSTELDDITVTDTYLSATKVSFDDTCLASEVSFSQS

For test [7], the target named is Nuclear receptor subfamily 1 group I member 2 (Homo sapiens) (UniProt O75469). The test is described as follows: Human pregnane X receptor (PXR) small molecule agonists, qHTS assay (AID 1346982). Also: nearly all actives have a fitted effect of over 35% in size. Also: potency is read from the fitted curve at half-maximal effect. The gist of the method:
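After plating in 5% charcoal-stripped FBS and a 5 hr rest, PXR-Luc HepG2 cells received compounds in DMSO. Following 24 hr at 37 C, ONE-Glo was added and light output read.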

Test [8] concerns the target Nuclear receptor subfamily 1 group I member 2 (Rattus norvegicus) (UniProt Q9R1A7). The test is described as follows: Rat pregnane X receptor (rPXR) activation by small molecules, qHTS assay (AID 1346983). Also: nearly all actives have a fitted effect of over 20% in size. To be noted: rPXR luciferase reporter cells, One-Glo luminescence, 24 h; hits give high values. An outline of the steps: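 Cell-based rPXR luciferase reporter assay, 2,000 cells per well, rested 5hr at 37 C before compound addition in DMSO, then 24 hr at 37 C. One-Glo reagent was added and luminescence read after 30 min at room temperature.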

The target of test [9] is Nuclear receptor subfamily 1 group I member 2 (Homo sapiens) (UniProt O75469). The test is described as follows: CYP3A4 induction through human pregnane X receptor (PXR) by small molecules, qHTS assay (AID 1346984). Also: nearly all actives have a fitted effect of over 40% in size. Also: potency is read from the fitted curve at half-maximal effect. An outline of the steps: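 Human PXR activation is tracked via CYP3A4 promoter-luciferase in DPX-2 (HepG2) cells. Compounds treat cells for 24hr at 37C, and luminescence is read after One-Glo.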
Chain of Nuclear receptor subfamily 1 group I member 2 (Homo sapiens) (O75469 whole entry, looked up): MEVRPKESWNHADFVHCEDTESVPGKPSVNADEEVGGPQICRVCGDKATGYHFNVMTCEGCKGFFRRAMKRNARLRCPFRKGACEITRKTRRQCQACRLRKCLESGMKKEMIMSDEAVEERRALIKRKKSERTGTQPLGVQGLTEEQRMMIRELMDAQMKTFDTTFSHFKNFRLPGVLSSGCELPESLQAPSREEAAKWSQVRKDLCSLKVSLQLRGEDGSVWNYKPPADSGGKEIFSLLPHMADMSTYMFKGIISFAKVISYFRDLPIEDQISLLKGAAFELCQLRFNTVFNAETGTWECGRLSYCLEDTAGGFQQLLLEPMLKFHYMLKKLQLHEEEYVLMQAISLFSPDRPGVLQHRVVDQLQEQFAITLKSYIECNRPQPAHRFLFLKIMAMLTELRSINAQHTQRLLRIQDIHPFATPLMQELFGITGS

Test [10] shares this target. The test is described as follows: Human pregnane X receptor (PXR) activation by small molecules, qHTS assay (AID 1346985). Also: nearly all actives have a fitted effect of over 40% in size. The gist of the method: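 DPX-2 cells (HepG2 co-transfected with a PXR response element and a CYP3A4-promoter luciferase construct) were seeded at 2,000 per well, rested 5 hr at 37C, then exposed to DMSO-dissolved compounds for 24 hr. Activation was read as luciferase luminescence.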

Unmarked numbers belong to inactive results. Inconclusive results are not listed. Active and inactive are the calls of the source. Unless noted, calls follow the shape of the dose curve; as a rule, active = well fitted curve in the direction sought with a large enough effect in the repeat runs; inconclusive = weak or mixed curves; inactive = no such curve, though single readings can be large; an effect the other way counts as inactive or inconclusive.
% is scaled to controls: 0 for no effect and ±100 for the full control effect.

Chain of Nuclear receptor subfamily 1 group I member 2 (Rattus norvegicus) (Q9R1A7 whole entry, looked up): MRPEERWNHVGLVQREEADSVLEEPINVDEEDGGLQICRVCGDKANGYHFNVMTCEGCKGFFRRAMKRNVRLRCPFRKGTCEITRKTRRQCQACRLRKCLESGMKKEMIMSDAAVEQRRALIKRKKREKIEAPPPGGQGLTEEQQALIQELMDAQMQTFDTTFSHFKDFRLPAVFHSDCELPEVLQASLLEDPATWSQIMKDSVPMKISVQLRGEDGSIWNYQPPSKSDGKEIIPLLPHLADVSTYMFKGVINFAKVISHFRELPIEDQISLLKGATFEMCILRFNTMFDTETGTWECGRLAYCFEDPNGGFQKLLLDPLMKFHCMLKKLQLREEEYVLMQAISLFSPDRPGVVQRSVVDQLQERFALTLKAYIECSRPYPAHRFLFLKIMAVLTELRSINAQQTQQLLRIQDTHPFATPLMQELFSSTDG

As to `CCOC(=O)CC(C)=O`, the Potency entry in [1], in test [2], in test [3] and in test [5] was “inactive” each time. Further, in test [4], the molecule was classed as inactive.
Take `CCCCNC(=O)NCCCC`: in test [6], the molecule was called inactive. Further, the Potency result in test [2] and in test [5] was “inactive” throughout.
For the molecule `CC(=O)OCC(=O)[C@@]1(O)CC[C@H]2[C@@H]3CCC4=CC(=O)CC[C@]4(C)[C@H]3C(=O)C[C@@]21C`, the Potency result in [1], in test [2], in [3], in test [5] and in test [7] was “inactive” in each case. For the same molecule, in test [4], the outcome was inactive.
Regarding `CCOC(=O)c1c(C)n(C)c2ccc(O)cc12`, the call in test [6] and in test [4] was inactive. The Potency result in test [2], in test [3], in [5], in test [9] and in test [10] was “inactive” in each case. Moreover, the max activation in test [8] is -1.63%.
For `CCOC(=O)CCC(C)=O`, the Potency result in [1], in test [2], in [3], in [5] and in test [7] was “inactive” each time. Besides, the result in [4] was inactive.
On to `OC(CCN1CCCCC1)(c1ccccc1)C1CC2C=CC1C2` (stereo unspecified), for which the call in test [6] and in [4] was inactive. The Potency entry in [2], in test [3] and in [5] was “inactive” each time. Besides, the values for the Potency in [7] and in test [9] were 10.6 µM (active) and 28.2 µM (active), respectively. For the same molecule, the max activation in test [8] is -2.76%.
For `CCOC(=O)C(=O)OCC`, the Potency entry in [1], in [2], in [3] and in [5] was “inactive” in each case. For the same molecule, the molecule was classed as inactive in [4].
In the case of `CN1CC(=O)NC1=N`, the molecule was classed as inactive in test [6] and in test [4]. The Potency entry in [2], in test [3], in test [5], in [9] and in [10] was “inactive” throughout. Besides, in test [8], the max activation was -5.88%.
For the molecule `O=C(O)CN(CCOCCOCCN(CC(=O)O)CC(=O)O)CC(=O)O`, the activity change, negative = cytotoxicity is 6.91% [at 0.349 µM] in test [1], 10.9% [at 0.349 µM] in [3] and 2.16% [at 0.349 µM] in test [5]. Also, in test [2], the caspase activation is -0.864% [at 0.349 µM]. Further, the caspase-3/7 activation in test [4] was 0.707% [at 0.349 µM].
Regarding `CCCCCCOC(=O)CCCCC(=O)OCCCCCC`, the outcome in [6] and in test [4] was inactive. Also, the Potency entry in test [2], in [3], in [5] and in test [7] was “inactive” in each case.
With `CC[N+](C)(C)c1cccc(O)c1`, the Potency result in test [1], in test [2], in test [3] and in [5] was “inactive” each time. Besides, the molecule was classed as inactive in test [4]. Moreover, the max activation in [8] is -3.46%.
For the molecule `NC(=O)Nc1ccccc1`, the Potency entry in [1], in test [2], in test [3], in [5] and in test [7] was “inactive” in each case. In addition, in test [4], the call was inactive.
As to `O=C1OC(=O)C2CCCCC12` (stereo unspecified), the Potency result in test [1], in [2], in test [3], in [5] and in test [7] was “inactive” in each case. Further, in test [4], the call was inactive.
In the case of `CCOC(=O)Nc1ccc(NCc2ccc(F)cc2)nc1N`, the Potency entry in [1], in [2], in [3], in test [5], in test [7] and in test [9] was “inactive” in each case. Further, the result in test [4] was inactive. In addition, the max activation in test [8] was 1.97%.
As for `CC/C=C\CC/C=C/C(OCC)OCC`, the Potency result in test [1], in [2], in test [3] and in test [5] was “inactive” in each case. Further, in [4], the molecule was called inactive. For the same molecule, in [7], the Potency was 24.3 µM (active).
For `C=CCCCCCCCCC=O`, the Potency entry in test [1], in test [2], in test [3], in test [5] and in test [7] was “inactive” throughout. In addition, the molecule was classed as inactive in test [4].
For `CN(C(=O)c1c(O)c2ccccc2n(C)c1=O)c1ccccc1`, the Potency result in [1], in test [2], in test [3] and in test [5] was “inactive” throughout. Moreover, the result in [4] was inactive. Further, the max activation in test [8] was -3.59%.
`CC(=O)Nc1c(I)cc(I)c(C(=O)O)c1I`: the Potency entry in test [1], in [2], in test [3], in test [5], in test [9] and in test [10] was “inactive” throughout. Further, the molecule was called inactive in [4]. Moreover, the max activation in test [8] is -2.53%.
Take `NC(=O)c1ccc([N+](=O)[O-])cc1`: the Potency entry in [1], in test [2], in test [3], in test [5] and in [7] was “inactive” throughout. For the same molecule, in test [4], the outcome was inactive.
On to `FC1(F)C(F)(F)C(F)(F)C2(F)C(F)(F)C(F)(F)C(F)(F)C(F)(F)C2(F)C1(F)F` (stereo unspecified), for which the Potency result in test [1], in [2], in test [3], in test [5], in [7] and in [9] was “inactive” throughout. In test [10], the Potency entry is “inactive”. Also, in test [4], the call was inactive. Moreover, in test [8], the max activation is -2.25%.
`CN1CCC(=C2c3ccccc3CC(=O)c3sccc32)CC1`: the Potency entry in test [2], in test [3], in [5] and in test [7] was “inactive” throughout. The result in test [4] was inactive.
Consider `Cc1cccc(C)c1NC(=O)C(C)N` (stereo unspecified), for which the Potency result in test [1], in test [2], in [3], in test [5], in test [7] and in [9] was “inactive” in each case. For the same molecule, the Potency result in [10] was “inactive”. The outcome in test [4] was inactive. Further, the max activation in test [8] is -0.615%.

The record behind these values is PubChem BioAssay (Tox21).
